# Laboratory results from the antibiotic and cytotoxicity screens of Wong et al. (2023).
# The whole screen tested about 39,000 compounds, of which about 500 (1.3%) were called active. This is one part of a sample in which actives are shown more often than they occur.
# Test system: S. aureus RN4220
# Assay: growth inhibition call (relative growth <= 0.2)
# Conditions: 50 µM
row,SMILES,growth inhibition call
1,CC(=O)c1ccccc1OC[C@@H](O)CN(CCO)CCO,inactive
2,CO[C@@H](CN(C)C(=O)C1CCOCC1)[C@@H](C)CN(C(=O)Nc1ccc(C(F)(F)F)cc1)[C@H](C)CO,active
3,O=C(C[C@@H]1C[C@@H]2c3cc(NC(=O)c4ccc5c(c4)OCO5)ccc3O[C@@H]2[C@H](CO)O1)NCc1ccc(Oc2ccccc2)cc1,inactive
4,Cc1ccc(S(=O)(=O)N(C)C[C@H]2Oc3ccc(NS(=O)(=O)c4c(C)noc4C)cc3CC(=O)N([C@H](C)CO)C[C@H]2C)cc1,inactive
5,Cc1cc(NN)nc(SCC(=O)NN)n1,inactive
6,C[C@H](CO)N1C[C@H](C)[C@@H](CN(C)C(=O)c2ccccc2)OCCCC[C@H](C)Oc2ccc(NC(=O)Nc3ccc4c(c3)OCO4)cc2C1=O,inactive
7,COc1ccccc1CNC(=O)C[C@H]1C[C@H]2c3cc(NC(=O)NC4CCCC4)ccc3O[C@H]2[C@H](CO)O1,inactive
8,CO/N=C(\C(=O)N[C@@H]1C(=O)N2C(C(=O)O)=C(C[N+]3(C)CCCC3)CS[C@H]12)c1csc(N)n1,active
9,CCN(CC)S(=O)(=O)c1ccc(C(=O)O)cc1,inactive
10,O=C(NO)c1cn(CC(=O)N2CCC3(CC2)C(=O)NCN3c2ccccc2)nn1,inactive
11,COc1cc(F)c(F)c(Nc2ccc(I)cc2F)c1NS(=O)(=O)C1(C[C@H](O)CO)CC1,active
12,C[C@@H]1CCCCO[C@@H](CN(C)C(=O)Nc2ccc3c(c2)OCO3)[C@@H](C)CN([C@@H](C)CO)C(=O)c2cc(NC(=O)Cc3ccccc3)ccc2O1,inactive
13,CC(C)CC#Cc1ccc2c(c1)O[C@@H](CN(C)C(=O)c1ccccn1)[C@H](C)CN([C@@H](C)CO)S2(=O)=O,inactive
14,CO[C@@H]1CC[C@@H]2[C@H]1OCCN2C(=O)N(C)C,inactive
15,C[C@@H]1CN([C@@H](C)CO)C(=O)c2cc(C#Cc3ccccc3F)cnc2O[C@H]1CN(C)S(=O)(=O)c1ccccc1F,inactive
16,C[C@H](CO)N1C[C@H](C)[C@H](CN(C)S(C)(=O)=O)Oc2ccc(NC(=O)Nc3ccc(F)cc3)cc2C1=O,inactive
17,C[C@@H]1CN([C@@H](C)CO)C(=O)c2cc(C#Cc3ccncc3)cnc2O[C@H]1CN(C)S(=O)(=O)c1ccccc1F,inactive
18,Cc1cc(O[C@@H](CCC(F)(F)F)c2ccc(C(=O)NCCC(=O)O)cc2)cc(C)c1-c1ccc(C(C)(C)C)cc1,active
19,C[C@H]1CCCCO[C@H](CN(C)C(=O)Nc2ccc(C(F)(F)F)cc2)[C@@H](C)CN([C@@H](C)CO)C(=O)c2cc(NS(=O)(=O)c3cn(C)cn3)ccc2O1,inactive
20,CCCCc1cc(CCCC)n2nc(-c3ccccc3)cc2n1,inactive
21,CC(C)C#Cc1cnc2c(c1)C(=O)N([C@@H](C)CO)C[C@@H](C)[C@H](CN(C)C(=O)c1ccc3c(c1)OCO3)O2,inactive
22,Cc1noc(C)c1NC(=O)N(C)C[C@H]1OCCCC[C@@H](C)Oc2ccc(NC(=O)NC3CCCCC3)cc2C(=O)N([C@H](C)CO)C[C@@H]1C,inactive
23,C[C@@H]1CN([C@@H](C)CO)C(=O)c2cccc(NC(=O)C3CCOCC3)c2O[C@@H]1CN(C)Cc1ccncc1,inactive
24,C[C@H](CO)N1C[C@H](C)[C@@H](CN(C)S(=O)(=O)c2cn(C)cn2)Oc2ccc(NC(=O)NC3CCCCC3)cc2CC1=O,inactive
25,C[C@@H]1CCCCO[C@@H](CN(C)Cc2ccc(C(=O)Nc3ccccc3N)cc2)[C@@H](C)CN([C@H](C)CO)C(=O)c2cc(NS(=O)(=O)c3ccc(F)cc3)ccc2O1,inactive
26,CO[C@H](CN(C)C(=O)Nc1ccc(C(F)(F)F)cc1)[C@@H](C)CN(Cc1ccccc1Cl)[C@H](C)CO,inactive
27,C[C@@H]1CN([C@@H](C)CO)C(=O)c2cc(NC(=O)c3ccccc3)ccc2O[C@@H](C)CCCCO[C@@H]1CN(C)Cc1ccc(C(F)(F)F)cc1,inactive

row,SMILES,growth inhibition call
1,C[C@@H]1CN([C@H](C)CO)S(=O)(=O)c2ccc(C#C[C@@H](C)O)cc2O[C@@H]1CN(C)C(=O)c1ccncc1,inactive
2,COC(=O)CCc1ccc(OC)cc1O,inactive
3,CC[C@@H](C)SSc1ncc[nH]1,active
4,CO[C@@H]1CN(C)C(=O)c2ccc(NS(=O)(=O)c3ccccc3)cc2OC[C@@H](C)N(C(=O)NC(C)C)C[C@H]1C,inactive
5,CC(C)C[C@@H](N)C(=O)N[C@H]1C(=O)N[C@@H](CC(N)=O)C(=O)N[C@H]2C(=O)N[C@H]3C(=O)N[C@H](C(=O)N[C@H](C(=O)O)c4cc(O)cc(O)c4-c4cc3ccc4O)[C@H](O)c3ccc(c(Cl)c3)Oc3cc2cc(c3O[C@@H]2O[C@H](CO)[C@@H](O)[C@H](O)[C@H]2O[C@H]2C[C@](C)(N)[C@H](O)[C@H](C)O2)Oc2ccc(cc2Cl)[C@H]1O,active
6,Cc1noc(C)c1S(=O)(=O)Nc1ccc2c(c1)CC(=O)N([C@@H](C)CO)C[C@H](C)[C@H](CN(C)S(=O)(=O)c1ccccc1)O2,inactive
7,O=C(NO)c1ccc(C(=O)N/N=C/[C@H](O)[C@@H](O)[C@H](O)CO)cc1,inactive
8,C[C@@H]1CN([C@H](C)CO)C(=O)c2cccc(NS(C)(=O)=O)c2O[C@@H]1CN(C)S(=O)(=O)c1ccc(F)cc1,inactive
9,COc1cccc(NC(=O)N2C[C@H](O)COC[C@H]3O[C@@H](CC(=O)NCc4ccccc4F)CC[C@@H]32)c1,inactive
10,C[C@H](CO)N1C[C@H](C)[C@@H](CN(C)C(=O)Nc2cccc3ccccc23)Oc2ccc(NC(=O)Nc3cccc4ccccc34)cc2CC1=O,inactive
11,COC(=O)[C@@H]1CC(=O)O[C@H](C)C/C=C/C=C/[C@H](O)[C@H](C)C[C@H](CC=O)[C@H](O[C@H]2O[C@H](C)[C@@H](O[C@H]3C[C@@](C)(O)[C@@H](OC(=O)CC(C)C)[C@H](C)O3)[C@H](N(C)C)[C@H]2O)[C@H]1OC,active
12,O=C(C[C@H]1CC[C@H]2[C@@H](COC[C@H](O)CN2C(=O)Nc2ccc(Cl)cc2)O1)NC1Cc2ccccc2C1,active
13,CC1=C(C(=O)O)N2C(=O)[C@H](NC(=O)[C@@H](N)c3ccccc3)[C@H]2SC1,inactive
14,C[C@H](CO)N1C[C@H](C)[C@@H](CN(C)Cc2ccccc2)Oc2ccc(NC(=O)Nc3ccc(C(F)(F)F)cc3)cc2C1=O,inactive
15,CC(=O)CC(c1ccccc1)c1c(O)c2ccccc2oc1=O (stereo not drawn),inactive
16,C[C@@H]1CN([C@H](C)CO)C(=O)c2cc(NC(=O)CCCN(C)C)ccc2O[C@H]1CN(C)S(=O)(=O)c1cccs1,inactive
17,C[C@@H]1CCCCO[C@@H](CN(C)CC2CCCCC2)[C@@H](C)CN([C@@H](C)CO)C(=O)c2cc(NC(=O)C3CCCCC3)ccc2O1,inactive
18,COC(=O)c1cccnc1,inactive
19,C[C@@H]1CN([C@H](C)CO)C(=O)c2cccc(NC(=O)c3ccc(-c4nccs4)cc3)c2O[C@@H]1CN(C)C(=O)Nc1ccc2c(c1)OCO2,inactive
20,C[C@H](CO)N1C[C@H](C)[C@H](CN(C)C(=O)Nc2ccccc2)Oc2c(NS(=O)(=O)c3cn(C)cn3)cccc2C1=O,inactive
21,Cc1ccc(S(=O)(=O)Nc2ccc3c(c2)CC(=O)N([C@@H](C)CO)C[C@@H](C)[C@@H](CN(C)CC2CC2)O3)cc1,inactive
22,CN(C)CCOC(=O)COc1ccc(Cl)cc1.Cl,inactive
23,O=C(C[C@@H]1CC[C@H]2[C@@H](COC[C@H](O)CN2C(=O)Nc2ccc(C(F)(F)F)cc2)O1)NCc1ccncn1,inactive
24,Cc1noc(C)c1NC(=O)Nc1ccc2c(c1)C(=O)N([C@@H](C)CO)C[C@H](C)[C@H](CN(C)C(=O)Nc1ccc(C(F)(F)F)cc1)O2,active
25,C[C@@H]1CCCCO[C@@H](CN(C)Cc2ccc(C(=O)Nc3ccccc3N)cc2)[C@@H](C)CN([C@H](C)CO)C(=O)c2cc(NC(=O)c3ccccc3)ccc2O1,inactive
26,Cn1cnc(S(=O)(=O)N2C[C@H](O)COC[C@@H]3O[C@H](CC(=O)NC4CCCC4)CC[C@H]32)c1,inactive
